Test results from PubChem BioAssay (NCATS).
Activity calls are given as the source filed them. Calls follow the shape of the dose curve; as a rule, active = well fitted curve in the direction sought with a large enough effect; inconclusive = small, poorly fitted or top-dose-only effect, or effect the other way, or another doubt; inactive = no such curve, though single readings can be large or run the other way.

Test: qHTS for inhibitors of adenylyl cyclases using a fission yeast platform: a pilot screen against the NCATS LOPAC library (AID 1347410)
Settings: S. pombe CHP2027, fbp1-GFP fluorescence, 18 h, yeast expressing mammalian AC9 and human GNAS; series mostly up to 57.5 µM
Text: PI: Charles S. Hoffman Ph.D
Boston College, 140 Commonwealth Ave., Chestnut Hill, MA
Assay Development and Screening Technology Laboratory (ADST)
National Center for Advancing Translational Sciences (NCATS), Rockville, MD
National Institute of Health (NIH), Bethesda, Maryland
The fission yeast Schizosaccharomyces pombe uses a cAMP signaling pathway to link glucose-sensing to Protein Kinase A activity in order to regulate cell growth, sexual development, gluconeogenesis, and exit from stationary phase. Here, we describe the successful functional expression of all ten mammalian adenylyl cyclase (AC) genes, along with the human GNAS G-alpha gene in this organism. By measuring expression of a PKA-repressed fbp1-GFP reporter together with direct measurements of intracellular cAMP levels, one can detect both basal AC activity from all ten AC genes as well as GNAS-stimulated activity from eight of the nine transmembrane ACs (tmACs; AC2-AC9).
Further confirmation and validation of active compounds lead to the identification of diphenyleneiodonium chloride (DPI) as an inhibitor of basal AC activity. This fluorescence based fbp1-GFP-GNAS screening technology could facilitate the development of therapeutic compounds that target GNAS or the ACs, an area in which there is significant unmet need.
The gain-of-signal output is not substantially affected by cytotoxic compounds within the library.
Getz RA, et al., A fission yeast platform for heterologous expression of mammalian adenylyl cyclases and high throughput screening, Cellular Signaling, 2019, 60: 114-121. doi.org/10.1016/j.cellsig.2019.04.010.
PROTOCOL TABLE (as described by Inglese J, Shamu CE and Guy RK. 2007)
SEQUENCE No. (e.g., 1, 2, 3, etc.); […] (e.g., Cells, Incubation, Reagent, etc.); VALUE; DESCRIPTION.
1; Dispense growth medium; 2 uL; black, clear bottom, low base, 1536-well Aurora assay plate.
2; Compounds and control; 23 nL; Kalypsis pin tool (Wako USA) equipped with a 1536-well pin head to transfer to the assay plates.
3; Dispense yeast cells; 2 uL; CHP2027 cells.
4; Incubation; 18 hours (dark at 30C); Non-humidified microbial incubator.
5; Detector; 425V; Fluorescence; laser scanning cytometry.
NOTES (numbers refer to Sequence numbers above)
1. S. pombe growth medium EMM containing histidine, lysine, and uracil was initially dispensed into the assay plate to avoid yeast contamination using a Multidrop Combi dispenser (Thermo Fisher Scientific).
2. 10 mM stock solution of DPI (Sigma-Aldrich D2926) dissolved in DMSO was used as a 16-point dose response positive control, while 1.11 mM DPI stock solution was used as a single point max response positive control. Solvent DMSO was used as the negative control. Control DPI was transferred as a single-dose (column 3; rows 1-32; 1.11 mM stock), and multi-dose (column 4; rows 1-32; 10mM stock; 1:1.5 dilution; 16pnt titration) positive controls. Vehicle control DMSO was pinned into column 1-2, rows 1-32. Lopac compounds were pinned into columns 5-48 resulting to a final concentration range 57 µM to 78.4 nMControl DPI stock (10 mM) was prepared by dissolving 10 mg in 3.18 mL DMSO; while 1.11 mM DPI stock was prepared by mixing 100 uL of 10 mM DPI with 800 uL DMSO. To create the control plates, we initially start with a 384-well compound working plate. With a repeater pipette, (a.) 16 uL/well of 1.11 mM DPI was added to column 3; (b.) 16 uL/well of DMSO was added into rows 2-16 of column 4; (c.) 50 uL/well of DPI added to rows 1 and 2 of column 4; (d.) 32 uL serial dilution (two-thirds-fold) from rows 2 to 16 of column 4 with manual pipette. From the 384-well compound working plate, 7 uL of respective control compound was transferred to respective columns of the 1536-well compound plate using a multichannel pipette.
3. S. pombe CHP2027 (AC9-GNAS-PDE4D2) expressing fbp1-GFP cells were grown at 30C in EMM medium containing histidine, lysine, and uracil. […]

Row | Structure (SMILES) | outcome
1 | CCn1ccnc1CC1COc2ccccc2O1 (stereo not given) | inactive
2 | CCC(=O)c1ccc2c(c1)N(CCCN(C)C)c1ccccc1S2 | inactive
3 | CN(C)[C@@H]1C(=O)C(C(N)=O)=C(O)[C@@]2(O)C(=O)C3=C(O)c4c(O)ccc(Cl)c4[C@@H](O)[C@H]3C[C@@H]12 | inactive
4 | Cc1ccc(Cl)c(Nc2ccccc2C(=O)O)c1Cl | inactive
5 | CCN(CC)CCCN(c1ccccc1)C1Cc2ccccc2C1 | inactive
6 | Cc1cccc(C)c1NC(=O)C(C)N (stereo not given) | inactive
7 | Cc1ccc(S(=O)(=O)NC(=O)NN2CCCCCC2)cc1 | inactive
8 | C[C@]12C=CC(=O)C=C1CC[C@H]1[C@@H]3C[C@@H](O)[C@](O)(C(=O)CO)[C@@]3(C)C[C@H](O)[C@@]12F | inactive
9 | Cc1nc2c([nH]1)c(=O)n(C)c(=O)n2Cc1ccco1 | inactive
10 | CC(=O)OC(C)C[N+](C)(C)C (stereo not given) | inactive
11 | O=C(CCNNC(=O)c1ccncc1)NCc1ccccc1 | inactive
12 | Cc1nc2sccn2c(=O)c1CCN1CCC(=C(c2ccc(F)cc2)c2ccc(F)cc2)CC1 | inactive
13 | CN1CCN(CC(=O)N2c3ccccc3C(=O)Nc3cccnc32)CC1 | inactive
14 | CC(C)(C)c1ccc(C(=O)CCCN2CCC(OC(c3ccccc3)c3ccccc3)CC2)cc1 | inactive
15 | CC(C)(Oc1ccc(CCNC(=O)c2ccc(Cl)cc2)cc1)C(=O)O | inactive
16 | CN=C(NC#N)NCCSCc1nc[nH]c1C | inactive
17 | CC(C)(C)NCC(O)c1cc(O)cc(O)c1 (stereo not given) | inactive
18 | Nc1nc(N)c2nc(-c3ccccc3)c(N)nc2n1 | inactive
19 | CCN1CCC[C@H]1CNC(=O)c1c(O)c(Cl)cc(Cl)c1OC | inactive
20 | CC(=O)OCC1=C(C(=O)O)N2C(=O)[C@@H](NC(=O)Cc3cccs3)[C@H]2SC1 | inactive

Row | Structure (SMILES) | outcome
21 | COC(=O)C1=C(C)NC(C)=C(C(=O)OCCN(C)Cc2ccccc2)C1c1cccc([N+](=O)[O-])c1 (stereo not given) | inactive
22 | CC(N=C(NC#N)Nc1ccncc1)C(C)(C)C (stereo not given) | inactive
23 | O=C(O)CCCCCCCC(=O)O | inactive
24 | CNCCC(Oc1ccccc1OC)c1ccccc1 (stereo not given) | inactive
25 | Cc1ccc(=O)n(-c2ccccc2)c1 | inactive
26 | NC(Cc1ccc(Cl)cc1)C(=O)O (stereo not given) | inactive
27 | CC(C(=O)O)c1ccc(CC2CCCC2=O)cc1 (stereo not given) | inactive
28 | CCc1cccc(N(C)C(N)=Nc2cccc3ccccc23)c1 | inactive
29 | CC1=NS(=O)(=O)c2cc(Cl)ccc2N1 | inactive
30 | COCCOC(=O)C1=C(C)NC(C)=C(C(=O)OC(C)C)C1c1cccc([N+](=O)[O-])c1 (stereo not given) | inactive
31 | CCCC(C(=O)OCCN(CC)CC)(c1ccccc1)c1ccccc1 | inactive
32 | OC(CCN1CCCCC1)(c1ccccc1)C1CCCCC1 (stereo not given) | inactive
33 | CN(C)C(=O)Oc1cccc([N+](C)(C)C)c1 | inactive
34 | NC(=O)c1ncn([C@@H]2O[C@H](CO)[C@@H](O)[C@H]2O)c1O | inactive
35 | Cc1nc2ccccn2c(=O)c1CCN1CCC(C(=O)c2ccc(F)cc2)CC1 | inactive
36 | CN(C)C(=O)Oc1ccc[n+](C)c1 | inactive
37 | COc1ccc(CN(CCN(C)C)c2ccccn2)cc1 | inactive
38 | CCN(Cc1ccncc1)C(=O)C(CO)c1ccccc1 (stereo not given) | inactive
39 | CCCN(CCC)CCc1cccc2c1CC(=O)N2 | inactive
40 | O=C(CCCN1CCC(O)(c2cccc(C(F)(F)F)c2)CC1)c1ccc(F)cc1 | inactive
